Laboratory results published in the supplement of paper PMC3334620.
Over roughly 33,000 sequences, “E-score (-0.5 to 0.5)” has its median near -0.0059; the highest 2% begin near 0.26. This excerpt belongs to a sample that is enriched for the highest values.

biological target: T1, Cin5 (UniProt P40917); assay: PBM E-score (8-mer binding enrichment) (E-score (-0.5 to 0.5)); higher = stronger / more preferred TF binding; conditions: protein concentration: 100 nM; construct: GST-full length
T1 sequence: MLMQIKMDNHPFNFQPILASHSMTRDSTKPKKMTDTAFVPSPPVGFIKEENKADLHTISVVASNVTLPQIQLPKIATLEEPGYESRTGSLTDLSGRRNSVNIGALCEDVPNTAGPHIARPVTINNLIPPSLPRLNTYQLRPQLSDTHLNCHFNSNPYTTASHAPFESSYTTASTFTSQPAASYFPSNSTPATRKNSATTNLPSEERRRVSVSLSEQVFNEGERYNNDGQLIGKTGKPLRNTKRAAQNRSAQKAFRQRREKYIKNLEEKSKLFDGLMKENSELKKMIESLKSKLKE
Method in brief: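 Universal all-10-mer Agilent arrays, double-stranded by primer extension on fresh or once-stripped slides, were probed with about 100-200 nM GST-tagged yeast transcription factors made by PURExpress. Fluorescent anti-GST detected bound protein, and masliner normalised the scans. E-scores from the Universal PBM Analysis Suite were given to each ungapped eight-base word pooled with its reverse complement.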

Row | Sequence | PBM E-score
1 | ATGACGTG | 0.191
2 | AATTATCT | 0.331
3 | GAACGTAC | -0.115
4 | AATGCTGA | 0.118
5 | CCCTGTTC | -0.265
6 | CAGTAATC | 0.15
7 | TATATATA | 0.369
8 | AGTATTTA | 0.0905
9 | GCAGCAAC | -0.0419
10 | GGATGCAA | -0.0522
11 | CGCTGGGC | -0.295
12 | GCTGTTCC | -0.0338
13 | GGCAACTA | 0.0726
14 | AAATATAC | 0.178
15 | CTTCCAAA | 0.0243
16 | ACATAAAT | 0.28
17 | GACTCTCC | -0.189
18 | GGATCAGA | -0.042
19 | AGTAATAT | 0.306
20 | ATCTATTA | 0.321
21 | GGACAGGA | -0.275
22 | AATATTCG | 0.19
23 | CTTTCGCC | -0.0892

Row | Sequence | PBM E-score
24 | ACATGTAA | 0.168
25 | AATACATA | 0.278
26 | GTACGTAC | -0.00455
27 | CGAAGTAG | 0.00111
28 | AACCCCCC | -0.468
29 | CGGTTCTC | -0.217
30 | GCTAATCA | 0.212
31 | AAAAAACA | 0.284
32 | TGCTGCCA | -0.0641
33 | ACGAGCCC | -0.0676
34 | GGGGATTA | 0.253
35 | GCTGGCCC | -0.269
36 | AAAGTGAA | 0.258
37 | CCAAAATA | 0.113
38 | GTTATCAA | 0.0472
39 | ATGAATAG | 0.148
40 | ACTATTAA | 0.162
41 | AACGCGAT | 0.0765
42 | ACCTATTA | 0.267
43 | AGCTCTCC | -0.174
44 | CTGACTTA | 0.298
45 | TTCTCCAA | -0.0656
46 | ATACCTAA | 0.286

Row | Sequence | PBM E-score
47 | CAAGTCTA | -0.202
48 | ATAGAATG | 0.209
49 | AATCTAAT | 0.0853
50 | AAACCTGT | 0.0662
51 | CATAGCCC | -0.222
52 | CATAGTAC | 0.0648
53 | ATCTCGCC | 0.0516
54 | ATGTGATA | 0.266
55 | AATACCTC | 0.0347
56 | CCGGCGTC | -0.0574
57 | CTTATTAC | 0.236
58 | GTGTATTA | 0.273
59 | ATATCGCG | 0.301
60 | AGTACATG | 0.118
61 | ATAGTAAT | 0.358
62 | AGTGAACT | 0.035
63 | ACGGAAAT | 0.305
64 | ATGAATGC | 0.167
65 | AGGGGGGC | -0.479
66 | ACTGCAAC | -0.0484
67 | GGCTGTCA | -0.21
68 | GACGTCAC | 0.00326
69 | GAATAACA | 0.26

Row | Sequence | PBM E-score
70 | ATTACAAT | 0.153
71 | AGACCCAG | -0.097
72 | CTTACCGA | 0.0713
73 | AGTAAGCA | 0.283
74 | ACGGAAAC | -0.00025
75 | AACCTGAC | 0.131
76 | ACTTGTAC | 0.00779
77 | AGGATAGC | -0.064
78 | AATCATCA | 0.229
79 | GGCGGAAA | 0.088
80 | GTTACCTA | 0.131
81 | CATCAAAC | 0.0949
82 | TAACAATA | 0.273
83 | CCGCGGAA | 0.272
84 | ATCACAGA | -0.0171
85 | AGGGATTA | 0.0341
86 | AAATCCAA | 0.117
87 | TACATCCA | 0.0256
88 | ATTAGTCA | 0.341
89 | ATGTCATA | 0.299
90 | AGGAAATA | 0.164
91 | CACTGAGG | -0.0826
92 | CCCGTTTA | 0.069

Row | Sequence | PBM E-score
93 | ATCATATA | 0.269
94 | GTGTTGAA | 0.0739
95 | AATTACAC | 0.0804
96 | CAATCGCA | 0.13
97 | TACATACA | 0.238
98 | CTAACGAA | -0.0791
99 | AGACAATC | 0.112
100 | CCACATAA | 0.184
101 | GAGCAGAA | -0.0414
102 | CTAGTCAG | -0.0157
103 | ATAATCGA | 0.178
104 | AAATGTAA | 0.14
105 | ACCCCGGA | -0.00022
106 | GACCGCCC | -0.161
107 | CAATGGTG | -0.161
108 | GAAATGTA | 0.143
109 | CCCAGAAG | -0.167
110 | ATTATTTC | 0.3
111 | ACCGAAGA | 0.0871
112 | CCTTCTTC | -0.107
113 | ATGTAAGC | 0.431
